Screening data (PubChem)
p53 reactivator – qHTS assay for re-activators of p53 using a Luc reporter. H1299 p53-A138V BP100-luciferase reporter, luminescence, 24 h. Potency, µM (titrated, usually from 92.2 µM), most hits filed as activators. 0.063% of 320,000 active; also: nearly all actives have a fitted effect of over 45% in size
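p53-null H1299 cells stably carrying temperature-sensitive p53-A138V and a BP100-luciferase reporter were pinned with compounds (4-point, 1:5 series) and held 24 hrs at 37 deg C. Luminescence was read 10 min after detection reagent.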
CtBP-E1A blk – qHTS Assay for Inhibitors of the CtBP/E1A Interaction. AlphaScreen GST-E1A/His-CtBP binding, 1536-well; hits give low values. activity change, % (test concentration not listed). 0.49% of 340,000 active. AID 651724, 2012; in the data active = activity change below about -65%; inconclusive = mostly about -30% to -63%
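Steps: dispense buffer (Tris pH 8.0, NaCl 300 mM, TCEP 1 mM, BSA, Tween 20); add 5X protein mix (GST-E1A, His-CtBP, 125 nM each); pin 23 nL compound; 2 h at 37 °C, dark; add 5X beads (50 ug/mL); 1 h; read.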
Gal4-VP16 FLuc – VP16 counterscreen qHTS for inhibitors of ROR gamma transcriptional activity. Drosophila S2 Gal4-VP16 UAS-luciferase, luminescence, 20 h. Potency, µM (highest dose often 53.6 µM), most hits filed as inhibitors. 3.5% of 310,000 active;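 also: Gal4-VP16 expression switched on by copper sulfate through the metallothionein promoter; nearly all actives have a fitted effect of over 50% in size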
RORgamma inh – qHTS for inhibitors of ROR gamma transcriptional activity. Nuclear receptor ROR-gamma (Mus musculus), P51450. Drosophila S2 Gal4-RORgamma UAS-luciferase reporter, 20 h. Potency, µM (titrated, usually from 53.6 µM), usual class: inhibitors. 5.4% of 310,000 active. AID 2551, 2010; also: nearly all actives have a fitted effect of over 60% in size
Target sequence (P51450 whole entry, looked up, the tested form may be a part): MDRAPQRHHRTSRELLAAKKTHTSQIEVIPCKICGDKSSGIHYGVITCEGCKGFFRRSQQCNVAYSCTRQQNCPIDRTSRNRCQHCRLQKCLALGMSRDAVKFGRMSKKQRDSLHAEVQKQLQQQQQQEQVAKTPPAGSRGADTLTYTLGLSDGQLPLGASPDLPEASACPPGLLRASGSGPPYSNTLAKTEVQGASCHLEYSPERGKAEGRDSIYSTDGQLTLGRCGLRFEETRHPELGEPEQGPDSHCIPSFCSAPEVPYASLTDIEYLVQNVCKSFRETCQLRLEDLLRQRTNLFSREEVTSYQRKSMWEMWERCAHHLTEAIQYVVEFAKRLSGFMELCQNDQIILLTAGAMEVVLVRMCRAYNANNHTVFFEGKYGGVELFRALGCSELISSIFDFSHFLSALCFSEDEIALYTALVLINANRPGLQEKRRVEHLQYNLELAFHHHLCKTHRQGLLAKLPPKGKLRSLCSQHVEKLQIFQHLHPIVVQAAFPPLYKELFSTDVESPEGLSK
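Schneider cells (Drosophila), stable Gal4 DBD–ROR gamma + UAS-luc; 1 hr cmpd preincubation; Cu2+ induction 700 uM final; 20 hr ambient; luminescence.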
Six1-Eya2 blk – qHTS Assay for Inhibitors of the Six1/Eya2 Interaction; AlphaScreen GST-Six1/His-Eya2 binding, biochemical; hits give low values; 0.56% of 360,000 active; Homeobox protein SIX1 (Homo sapiens) + Protein phosphatase EYA2 (Homo sapiens), …; activity change, % (test concentration not listed); AID 651725, 2012; in the data active = activity change below about -65%; inconclusive = mostly about -30% to -63%
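Homogeneous AlphaScreen proximity assay pairing GST-Six1 with His-tagged Eya2 (added as 5X mix: 250 nM and 500 nM) in 50 mM Tris pH 8.0, 300 mM NaCl, 1 mM TCEP. Glutathione donor and nickel acceptor beads; 1 h, 37 °C, dark.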
Hits are given with their value; – = inactive; ? = inconclusive; · = not tested or not shown; [ ] = another dose, or the depositor's remark. An excerpt weighted towards active compounds, which were near 5.4% of everything screened. Unless noted, calls follow the shape of the dose curve; as a rule, active = well fitted curve in the direction sought with a large enough effect; inconclusive = small, poorly fitted or top-dose-only effect, or another doubt; inactive = no such curve, though single readings can be large; an effect the other way counts as inactive or inconclusive.

SMILES | p53 reactivator | CtBP-E1A blk | Gal4-VP16 FLuc | RORgamma inh | Six1-Eya2 blk
COc1ccc(N(C(=O)CCl)C(C(=O)NC2CCCCC2)c2cccnc2)cc1 (configuration not stated) | – | – | – | ? | –
COc1cc(/C=N/NC(=O)C2=NNC(=O)C2C)ccc1O (configuration not stated) | – | – | ? | – | –
CCSc1nc(-c2ccccc2)nc(C(Cl)Cl)n1 | – | – | 10µM | 1.26µM | –
Cc1c2cc(O)c(=O)cc-2oc2cc(O)c(O)cc12 | – | -93.8 | ? | ? | -88.9
COc1ccccc1-c1cc(C(F)(F)F)nc(S(=O)(=O)CCCC(=O)NC(C)C)n1 | – | – | 7.1µM | 4.5µM | –
Cc1ccc(O)c(C=Nc2cc(C)ccc2O)c1 | ? | – | 20µM | ? | –
Cc1ccc(OCc2n[nH]c(=S)n2Cc2ccccc2)cc1 | – | – | 6.3µM | 0.89µM | –
S=C(NCCCc1ccccc1)NCc1ccccc1 | – | – | 11µM | 6.3µM | –
COCCN(C(=S)Nc1ccc(C)cc1C)C(C)c1ccco1 (configuration not stated) | – | – | – | 14.1µM | –
O=C(N/N=C/c1ccco1)c1ccccn1 | – | – | – | – | –
COc1cc(/C=C/C(=O)c2c(O)ccc3c(C)cc(=O)oc23)ccc1O | · | – | ? | 13µM | –
CCOC(=O)C1=NN(C(=O)Cc2ccccc2)C(O)(c2ccc(Cl)cc2)C1 (configuration not stated) | – | – | 10µM | 5.62µM | –
O=C(OCc1ccccc1F)c1cnc(Cl)c(Cl)c1 | – | – | – | – | –
COc1ccc(CCNC(=O)c2ccc3nc(N4CCCCC4)sc3c2)cc1OC | · | – | ? | 2.2µM | –
O=C(CSc1ccc(-c2ccco2)nn1)N1CCCC1 | – | – | – | – | –
C=C(Br)Cn1c(CCC)nc2ccccc21 | – | – | – | ? | –
O=C(c1ccccc1)c1ccc(N2CCN(C(=O)c3ccc(F)cc3F)CC2)c(F)c1 | · | – | · | · | –
CCn1cc(C(=O)N[C@@H](C)C(=O)NCCCn2ccnc2)c(=O)c2cc3c(cc21)OCO3 | – | – | – | – | ?
Cc1cccc(C(=O)OCC(=O)NCCN2C(=O)CSC2=O)c1[N+](=O)[O-] | – | – | · | · | –
CCc1ccc(C(=O)NC(=S)Nc2ccc(N3CCOCC3)cc2)cc1 | – | · | 18µM | 5µM | –
O=C(CCCn1c(=S)[nH]c2cc3c(cc2c1=O)OCO3)N1CCN(c2ccccc2F)CC1 | – | – | 7.9µM | 13µM | –
O=[N+]([O-])c1cc(Cc2ccccc2)cc(C=Nc2ccc(N3CCOCC3)cc2)c1O | – | – | – | ? | –
COc1ccc(-n2nnnc2C(c2ccccc2)N2CCN(C/C=C/c3ccccc3)CC2)cc1 (configuration not stated) | · | ? | · | · | –
Cc1ccc(NNC(N)=S)cc1Cl | – | – | 5µM | ? | –
CN(Cc1ccccc1)C(=O)[C@@H]1CCCN1C(=O)[C@@H]1CCCN1C(=O)c1cccc(Cl)c1 | · | – | · | · | –
SMILES | p53 reactivator | CtBP-E1A blk | Gal4-VP16 FLuc | RORgamma inh | Six1-Eya2 blk
CCOc1ccc(C(=O)CCC(=O)O)cc1 | – | – | – | – | –
S=C(N/N=C1\C2CN3CCN(C2)CC1(c1ccccc1)C3)Nc1ccccc1 | – | – | 2.8µM | 5µM | –
O=C(c1cc2sccc2n1Cc1ccccc1)N1CCN(c2nc3ccccc3s2)CC1 | – | – | 10µM | – | –
N#Cc1cccc(-c2cc(NCc3ccccc3)ncn2)c1 | · | · | – | – | ·
COc1ccccc1N(C)S(=O)(=O)c1ccc(C(=O)Nc2cc(OC)c(OC)c(OC)c2)cc1 | · | – | · | · | –
CCC1CN2CCC1CC2[C@@H](NC(=S)Nc1cc(C(F)(F)F)cc(C(F)(F)F)c1)c1cccc2ccc(OC)cc12 (some centres not stated) | · | · | – | – | ·
O=C(NN=C1CCCCCCCCCCC1)c1cccnc1 | – | – | – | – | –
C=C[C@H]1CCC=C2C(=O)CCC[C@@H]21 | · | · | – | – | ·
Cc1cc(Cl)ccc1NC(=S)NCc1ccc(Cl)cc1 | – | – | –[0.365 µM] | 2.82µM | –
O=C(NC(=S)Nc1ccc(S(=O)(=O)NC2CCCCC2)cc1)c1cccs1 | – | – | 0.447µM | 1.12µM | –
COc1ccc(Cc2nnc(N/N=C/c3ccc(O)cc3)[nH]c2=O)cc1OC | ? | -91 | 4µM | 2.2µM | -82
Cc1cc(C)nc(/N=C(\NC(=O)C(C)(C)C)Nc2ccccc2)n1 | – | – | – | – | –
CCCCN(CC)Cc1ccc(CNC(=O)Nc2ccc(F)cc2)o1 | – | – | – | – | –
CCOC(=O)[C@@H]1[C@H]2COc3cc(OC)ccc3[C@@H]2N2C(=O)N(c3cccc(F)c3)C(=O)[C@@]12C | – | – | – | 10µM | –
COc1ccccc1CNS(=O)(=O)N(C)C | – | – | –[10 µM] | – | –
COC(=O)C1=C(C)N(Cc2ccccc2)C(=NCCCCO)N[C@H]1CCc1ccccc1 | – | – | – | – | –
COc1ccccc1NC(=O)Cn1c(C)nc2c(sc(=S)n2Cc2ccco2)c1=O | – | – | – | – | –
CCc1ccccc1NC(=O)c1cc(C2CC2)on1 | – | – | – | – | –
CC(=O)Nc1nc2cc3c(cc2s1)OCO3 | ? | – | – | – | –
Cc1cccc(-n2c(C)nc3c(cnn3-c3ccc(F)cc3)c2=O)c1 | ? | – | 7.1µM | – | –
Oc1ccc(/C=N/Nc2ncc(Br)cn2)c(O)c1 | ? | -92 | ? | ? | -88
Cn1cc([N+](=O)[O-])c(C(=O)NNC(=O)c2ccc([N+](=O)[O-])cc2Cl)n1 | – | – | – | – | –
Cc1cccc(NC(=S)N(C)C)c1C | – | – | – | ? | –
COc1ccc(-n2nc(C(=O)NCC(=O)Nc3cc(OC)c(OC)c(OC)c3)c3ccccc3c2=O)cc1OC | – | – | – | – | –
COc1cc2[nH]c(=S)nc(NCc3cccs3)c2cc1OC | – | -90 | 13µM | 6.3µM | -84
